Source: the supplement of paper PMC11417369
± gives the standard deviation of the averaged measurements. The full ranking holds about 25,000 sequences; the median of “ln(normalized median fluorescence intensity)” is about 8.6, and the highest 2% start at about 10. What follows is part of a selection rich in the highest values, with near analogues and random picks from the rest.

The sequences below were run on PfAP2-EXP AP2 domain (GST-tagged) (assay: gcPBM binding intensity (ln(normalized median fluorescence intensity)); higher = stronger DNA binding).
Method in brief: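 An Agilent 4 × 180k array carrying primer-extended double-stranded 36-bp intergenic genomic probes and negative controls received GST-tagged P. falciparum DNA-binding domains expressed in E. coli, about 25 μg on average, for 1 h. The binding buffer contained 1× PBS, 1% milk, 0.2 mg/ml BSA, 0.5% salmon testes DNA and 0.03% Triton X-100. Binding intensity is the top Masliner-normalised natural-log median intensity across replicate spots of either probe orientation, read after Alexa488 anti-GST antibody staining and a 488 nm scan.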

| Sequence | gcPBM binding intensity (ln) |
| --- | --- |
| TTGTATTTTTAAATGACACACACATATATATATATA [CACACA_site8481] | 10.1 ± 0.38 |
| AAAAATAAGATATATACACACATATAAATATAAATA [CACACA_site7396] | 8.51 ± 0.38 |
| AAATTATATCCCCTTTGTACTTACAGATCTTTATAC [XGTACX_site8163] | 8.77 ± 0.51 |
| TGTAGTCTGGAGAAACGTACACAGTATCTGGTAACA [XGTACX_site4938] | 8.34 ± 0.36 |
| TAATTTAAAATATATAGTACACACGTGAACACAAAT [XGTACX_site792] | 8.89 ± 0.45 |
| AAACGATCTCGATGTTGTACACATTTATATAGAAAC [XGTACX_site4373] | 8.86 ± 0.4 |
| TATTCCCCCAAACACACACACACACCCACATACCAC [CACACA_site2304] | 9.33 ± 0.23 |
| TAAAAAATAAAAAAAGCACACACATATATATATATA [CACACA_site8567] | 10.3 ± 0.25 |
| AAGAATATAATCTTCACACATATATATATATATATA [CACACA_site5927] | 10.2 ± 0.33 |
| AAATAAAAACATAACAGTACAGTTAACATTTTTATA [XGTACX_site3479] | 8.29 ± 0.35 |
| TATAATTATTTTTTCACACATATGTATTTATATATA [CACACA_site4205] | 8.88 ± 0.43 |
| TATGAACACCCAAATACACACACTCAAAAAAAAAAA [CACACA_site5466] | 8.4 ± 0.32 |
| TATATATTGCCCTTCACACACACACCCATATATATA [CACACA_site2493] | 9.06 ± 0.42 |
| TATATATATATATATACATGCATACAATTTTATGAG [TGCATGCA_site466] | 10.2 ± 0.29 |
| TTTTCATATATTTATTGTACATATTACATATATAAT [XGTACX_site2425] | 8.71 ± 0.23 |
| CATACACATATATATTGTACACATATATGTATGTAT [XGTACX_site4030] | 8.45 ± 0.28 |
| AAATATTACCATGTGAAAATTTTACTGCAACATGAA [TGCATGCA_negctrl_site609] | 8.71 ± 0.38 |
| AAAAAAAAAAATATCACACACACATAAATATAAACC [CACACA_site2278] | 8.77 ± 0.49 |
| TTTGTAATAACATATGCATGTTCAAAAAATAAAATA [TGCATGCA_site817] | 8.4 ± 0.36 |
| ATGATATTATAAAAAAGTACATATGTATATAATTAT [XGTACX_site7652] | 8.88 ± 0.45 |
| TAATTTTTTAAACACACACACATATATATATATATA [CACACA_site4230] | 10.2 ± 0.3 |
| AAAATAAAATTAGTTGCATGCAACTTAAACAGAAAT [TGCATGCA_site860] | 10.3 ± 0.35 |
| ATATAAAAAAAAAAAAAAAAATATATATATATATAT [GTGCAC_negctrl_site251] | 10.2 ± 0.13 |

| Sequence | gcPBM binding intensity (ln) |
| --- | --- |
| AAATAAAAAGTAAAGCGTACAAATGATCAAATAATA [XGTACX_site7898] | 9.04 ± 0.53 |
| TATAAACCGACGAAAACACACATATGTAAATATATA [CACACA_site491] | 8.94 ± 0.59 |
| AAATAATATATGAATGCACACAGTAAAAATTAAAGA [CACACA_site2252] | 8.94 ± 0.35 |
| TTAAAACCAAAACACAGTACATATATATATATATAT [XGTACX_site5668] | 10.3 ± 0.23 |
| ATACATATATATATATGTACATATGTATTTTTTATT [XGTACX_site105] | 8.63 ± 0.38 |
| TACACAAATATATATATATATATATATATATATATA [XGTACX_negctrl_site305] | 10.2 ± 0.14 |
| ATATATATATATATATGTACATATTATTCTCATTGT [XGTACX_site6259] | 9.88 ± 0.28 |
| ATAAAATTTTATATGGGTACATAATATAATATATAT [XGTACX_site8160] | 8.84 ± 0.41 |
| ATATTATGTCTACATAAACACACATATATATAAAAA [CACACA_site7976] | 8.62 ± 0.48 |
| TATAAATAGATATATACACACTTGTGCAGAATATTA [CACACA_site7112] | 8.63 ± 0.25 |
| AAGATATGAGGGAATACACACATATATATATATATA [CACACA_site1581] | 10.2 ± 0.43 |
| CGAACAAACAAATAAACACACAAAAAAAGATATATA [CACACA_site6944] | 8.72 ± 0.57 |
| ATTATAAATTAAAATACACACATATATACCTAATAT [CACACA_site5541] | 8.47 ± 0.4 |
| ATATATATATATAAATGTACAGGCTTATCTCTTATT [XGTACX_site1828] | 10.2 ± 0.12 |
| TAAAGAGTTACCATTTGTACTTACGCACACATAAAA [XGTACX_site3145] | 8.45 ± 0.37 |
| TATTAAAATATTTATACACACATAATTTTGATAAAT [CACACA_site4486] | 8.19 ± 0.43 |
| TATTCCTAATTTAAAAGTACATATATATATATATAT [XGTACX_site3008] | 10.2 ± 0.54 |
| AAAAAAAAAATTCATTGTACATATATATATATATAT [XGTACX_site8346] | 10.2 ± 0.22 |
| TATATATATATATAGGTGCAATATTGAAAAAATATC [GTGCAC_site9535] | 10.3 ± 0.21 |
| CATTATAAGAAACACACACACATATATATATATATA [CACACA_site1051] | 10.2 ± 0.47 |
| TAAAATATTGTTATTACATGCAACCTTATGAAAAAT [TGCATGCA_site706] | 8.94 ± 0.17 |
| TATTACATTATATAAACATGCAAAACTATATATTAT [TGCATGCA_site601] | 8.63 ± 0.45 |
| ATATAGAACACCTGTGCATGCAAGTGCTAAAAAATT [TGCATGCA_site213] | 10.175 ± 0.007 |

| Sequence | gcPBM binding intensity (ln) |
| --- | --- |
| TAAATTAATAAAAAGTGTACATAATATACATATATA [XGTACX_site8604] | 8.62 ± 0.33 |
| ATATATATATATATATGTACTAATTAATATTTCGAG [XGTACX_site580] | 10.2 ± 0.47 |
| TATATATATATATTCACACATAAATATATGCACCCA [CACACA_site4263] | 9.96 ± 0.2 |
| AAAATTAATAAATAAACACACATATATATATATATA [CACACA_site2598] | 10.1 ± 0.44 |
| TTTTTTCTTTCTTTCAAACACACATTAATTTTATTC [CACACA_site2733] | 8.66 ± 0.49 |
| TCCTTAAAAATCTAAAAAGAAAAAAACATATATTTT [GTGCAC_negctrl_site123] | 8.04 ± 0.45 |
| TATATTAATAATAAGTGTACATATATATATATTTTT [XGTACX_site288] | 8.36 ± 0.3 |
| AAAAGGAACAGACACACACACATATATATATATATA [CACACA_site3587] | 10.3 ± 0.25 |
| TAAATATATATATAAGTGCATTATATATATATATAA | 8.58 ± 0.028 |
| TAATATTTTTTGTGTACACATATATATATATATATA [CACACA_site5504] | 10.2 ± 0.53 |
| ACGTATCAAAAAATTTGTACATATATATATATATAT [XGTACX_site1024] | 10.1 ± 0.35 |
| CACAGACACGGACACACACACACACCCACATATATA [CACACA_site4355] | 8.73 ± 0.41 |
| ATATATCTACATATATGTACATATATGTATATGTAT [XGTACX_site5432] | 8.41 ± 0.2 |
| TATTTAAAATATTAAATTTGTAAAGTTCGAGGGAAG [GTGCAC_negctrl_site337] | 8.52 ± 0.48 |
| AATTGAAAAGAATGAAGTACACATTTGATGATACAT [XGTACX_site5182] | 8.62 ± 0.33 |
| TATATATATATATGGGGTACAAATGGTCAGTATTAT [XGTACX_site1223] | 10.2 ± 0.21 |
| ACATCTCTTATATATTCACACACATATATATAATTA [CACACA_site8424] | 8.82 ± 0.35 |
| TTTATATTGTTTTATTGTACATATATATTTATACAT [XGTACX_site6821] | 8.81 ± 0.4 |
| TTTCGTAACTATTTGTGTACATATATATATATATAT [XGTACX_site2920] | 10.3 ± 0.29 |
| CATAAATACATACATACACACATATATATATATATA [CACACA_site2106] | 10.2 ± 0.41 |
| TATTATTTTTTAAATTGTACAATAAATTATAAAAGG [XGTACX_site1162] | 8.41 ± 0.39 |
| TATATATATATATATACACACACACCCACCAAAGCG [CACACA_site7904] | 10.3 ± 0.26 |
| ACTAATTACTATAAAACACACATATATATATATATA [CACACA_site2591] | 10.2 ± 0.29 |

| Sequence | gcPBM binding intensity (ln) |
| --- | --- |
| TTTAATATGTATTTTTTTTTTTTTTTTTTTTTTTTT [XGTACX_negctrl_site440] | 9.06 ± 0.085 |
| TCAAAAATAAAGATCACACATATATATATATATATA [CACACA_site4381] | 10.2 ± 0.35 |
| TACATATACATATACACACACACACCCAAATAAATA [CACACA_site1344] | 8.86 ± 0.51 |
| ATAGAACTGAATAAATCTATAAATAAATATATATAT [GTGCAC_negctrl_site604] | 9.16 ± 0.23 |
| CATACACCCATACATACACACATACATACACCCATA [CACACA_site5124] | 8.67 ± 0.47 |
| TTTTAAATAAATCATGCATGCACATATAATTATATT [TGCATGCA_site151] | 9.94 ± 0.33 |
| CATATAATATAATTATGTACATATATAATAATATAC [XGTACX_site5278] | 8.47 ± 0.29 |
| ATATATATATATATAGTGCAAATAAAAAATAGACAA [GTGCAC_site9796] | 10.2 ± 0.3 |
| ATATATATAAATATATGTACATAAATATATTTGTAA [XGTACX_site6715] | 8.47 ± 0.42 |
| TAAAATATAATAAAATGTACACGCATGCAATAGAAT [XGTACX_site7434] | 9.99 ± 0.47 |
| CATATTAATATTATGGGTACATATAAATTTACATTC [XGTACX_site687] | 8.64 ± 0.38 |
| ATGTGTGTATTTTATAGTACAGTTACAAGCATTTTT [XGTACX_site6351] | 8.57 ± 0.35 |
| TATTATTTTTCATATGCATGCAAAAATAAAAAAATA [TGCATGCA_site350] | 9.63 ± 0.35 |
| ATATATATAATATATTGTACATATAATATATATATA [XGTACX_site4792] | 9.24 ± 0.042 |
| TTATATGCATAAAAACGTACAAAAATGTATTCATGT [XGTACX_site2215] | 8.71 ± 0.38 |
| TCCTACATATTATAGTGTACATTTTCATGTTCATAT [XGTACX_site4308] | 8.62 ± 0.39 |
| GTATATAATTTATATTGTACGCATATTATTATCATT [XGTACX_site7277] | 8.57 ± 0.25 |
| AACAAATACAGACACACACACACACTAATAAAAAAA [CACACA_site8067] | 8.66 ± 0.52 |
| GAAATTATGTAAAAAAGTACTAACATACATATATAT [XGTACX_site1794] | 8.61 ± 0.32 |
| TTGTATAAAATATGTAGTACAATAATATAACATTTT [XGTACX_site8607] | 8.55 ± 0.2 |
